About 15 (0.9%) of roughly 1,700 compounds were called active.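 The calls were made as follows: active = fluorescence response below the plate's average for near-maximal glutamate wells, less 3 SD of those wells; inactive = the rest.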 These entries were drawn from the full list.
The molecules below were run against Metabotropic glutamate receptor 4 (Homo sapiens) (UniProt Q14833) (assay: mGluR4 calcium signal in M1 antagonist follow-up – cell-based, antagonist mode, secondary assay 1, M1 allosteric modulator project (AID 678;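 also: raw unnormalized fluorescence span taken in the window right after glutamate addition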)). Conditions: CHO-mGluR4 calcium flux, Fluo-4 fluorescence, glutamate EC80; at 10 µM; hits give low values.

Fluorescence response (max-min), inactive:
CN(C)[C@@H]1C(=O)C(C(N)=O)=C(O)[C@@]2(O)C(=O)C3=C(O)c4c(O)ccc(Cl)c4[C@@H](O)[C@H]3C[C@@H]12 238, Cc1cccc(N2CCN(Cc3c(C)n(C)n(-c4ccccc4)c3=O)CC2)c1C 223, CCC1(C)Cc2c(sc3nc4n(c(=O)c23)CCCS4)CO1 (stereo not given) 249, O=C(NC1=NCCS1)c1ccc(Cl)s1 158, Cc1nc2ccccc2c2oc(C(=O)NCCCN3CCC(C)CC3)cc12 185, O=S(=O)(CCc1nc2ccccc2o1)c1ccc(Cl)cc1 249, CCOC(=O)C1=C(CC)Nc2ccccc2N=C1NC(=O)c1cccc(S(=O)(=O)N2CCCC2)c1 148, COc1ccc(CCn2c(=N)c(C(=O)NCc3ccco3)cc3c(=O)n4cccc(C)c4nc32)cc1 207, CCC(C(=O)OCCN(CC)CC)c1ccccc1 (stereo not given) 235, O=C(c1ccco1)N1CCN=C1SCc1cccc(Cl)c1 236, O=C1NC(Nc2nc3ccccc3s2)(C(F)(F)F)C(=O)N1C1CCCCC1 (stereo not given) 308, Cn1c(CCN2CCCCCC2)nc2cc(NC(=O)Nc3ccccc3)ccc21 225, CCOC(=O)c1c(-c2ccc(C)cc2C)csc1NC(=O)CSc1nnnn1C 167, CC(C)(C)n1nnnc1C(c1cccs1)N(Cc1cccnc1)CC1CCCO1 (stereo not given) 241, CCn1c(=N)n(CC(=O)c2cccc(OC)c2)c2ccccc21 268, O=C(C(NS(=O)(=O)c1cccc2nsnc12)c1ccccc1)N1CCN(c2ccccn2)CC1 (stereo not given) 228, C=CCn1c(=S)[nH]c2nc3c(cc2c1=O)COC(C)(C)C3 199, Cc1nc2c(-c3ccc(F)cc3)c(C)nn2c(C)c1CCC(=O)N1CCN(c2ccccn2)CC1 245, CN(C)CCOC(=O)C(c1ccccc1)C1(O)CCCC1 (stereo not given) 250, CCCCN(C)C(=O)c1ccc2c(c1)N(CC)C(=O)c1ccccc1S2(=O)=O 258, O=C(NCCCN1CCCCCC1)C1CC(=O)N(C2CCCC2)C1 (stereo not given) 241, CC1CCCC(C)N1CCCNC(=O)c1cc2c(=O)n(C)c3ccccc3c2n1C (stereo not given) 236, CCOc1ccccc1C(=O)NCCCn1ccnc1 200, O=S(=O)(c1ccc(OCC(O)CN2CCN(c3ccccc3Cl)CC2)cc1)N1CCOCC1 (stereo not given) 233, COc1cccc2sc(Nc3nc(C)c(C(C)=O)s3)nc12 200, CCC(C)(NC(=O)c1ccccn1)C(=O)NC1CCCCC1 (stereo not given) 237, COc1cccc(OCCOc2cccc(/C=N/n3cnnc3)c2)c1 210, CCOC(=O)N1CCN(C(=O)C2CCN(c3ncnc4c3sc3cccc(F)c34)CC2)CC1 221, Cc1ccccc1C(OCC(O)CN1CCCCC1CCO)c1ccccc1 (stereo not given) 188, N#CC(C(=O)c1ccc(S(=O)(=O)N2CCCCCC2)cc1)c1nc2ccccc2[nH]1 (stereo not given) 182, COc1ccc(S(=O)(=O)Nc2ccc3c(c2)OCO3)cc1Cl 202, CCOC(=O)C1CCN(Cc2coc3ccc(Cl)cc3c2=O)CC1 219, O=C(Cc1cccs1)N1CCCC(c2nc(-c3ccc(S(=O)(=O)N4CCCC4)cc3)no2)C1 (stereo not given) 213, CCOC(=O)c1[nH]c2ccc(OC)cc2c1NC(=O)CCN1CCN(Cc2ccccc2)CC1 230, CCOC(=O)N1CCN(CC(=O)Nc2cc(C)nn2-c2nc3ccccc3s2)CC1 255, COc1cc(Cl)c(C)cc1NC(=O)CSc1nnc(-c2ccco2)n1CC(C)C 252, CCC(=O)c1ccc(OCC(O)CN2CCN(c3cccc(C(F)(F)F)c3)CC2)cc1 (stereo not given) 252, O=C(NCC(F)(F)F)Nc1nnc(C(F)(F)F)s1 203, CSc1nnc2c(n1)OC(c1ccsc1)N(C(C)=O)c1ccccc1-2 (stereo not given) 247, CN1CCN(CC(=O)Nc2sc3c(c2C#N)CCC(C(C)(C)C)C3)CC1 (stereo not given) 231, Cc1ccc(-c2csc3nnc(SCC(=O)NCc4ccco4)n23)cc1 237, Cc1ccsc1-c1nc(CSCC(=O)NCCN2CCCC2)c(C)o1 246, CC1=Nn2c(nnc2-c2ccccc2)SC1 162, CCCCCOC(=O)NCCOC(=O)Nc1ccc(C(=O)OCC)cc1 170, CCOC(=O)N1CCN(C(=O)C2CCCN(c3ncnc4c3sc3cccc(F)c34)C2)CC1 (stereo not given) 165, c1ccc(-c2cc(-c3nnc4sc(-c5ccccn5)nn34)[nH]n2)cc1 215, CC1(C)Cc2c(sc3nc4n(c(=N)c23)CCCCC4)CO1 203, CCN(CCCCOC(=O)c1ccc(OC)c(OC)c1)C(C)Cc1ccc(OC)cc1 (stereo not given) 254, Cc1ccc(-c2noc(CCC(=O)Nc3ccccc3N3CCN(C)CC3)n2)cc1 218, COC(=O)c1ccc(NC(=O)CN(c2ccc(C)cc2)S(=O)(=O)c2c(C)n[nH]c2C)cc1 174, O=C(c1ccc(S(=O)(=O)N2CCOCC2)cc1)N1CCN(c2ccccc2)CC1 197, COc1ccc(-c2noc(CN(C)S(=O)(=O)c3ccc(C)cc3)n2)cc1 259, COc1ccc(-c2nnn(Cc3nc(N)nc(N4CCCCC4)n3)n2)cc1 348, CC1(C)CN=C(N2CCN(c3ncnc4sc5c(c34)CCCC5)CC2)S1 244, CC12CN(Cc3ccccc3)CC(C)(CN(Cc3ccccc3)C1)C2=NO 253, COCCN(C(=O)CCC(=O)Nc1ccccn1)C(C(=O)NCCC(C)C)c1ccc(OC)cc1 (stereo not given) 243, O=C(CCN1C(=O)COc2ccccc21)NCCCN1CCN(c2ccc(F)cc2)CC1 252, COCCn1c(SCC(=O)Nc2cc(Cl)ccc2OC)nc2c(c1=O)SC(C)C2 (stereo not given) 256, COc1cc(OC)c(C(=O)NC2CC(C)(C)NC(C)(C)C2)cc1OC 184, CN1CCN(c2ccc(NC(=O)COc3ccc(Cl)cc3Cl)cc2)CC1 245, O=C(C(c1ccccc1)c1ccccc1)N1CCN(CC(O)COc2ccccc2)CC1 (stereo not given) 172, C=CCSc1nc2ccccc2[nH]1 255, COC(CCN(C)C)(c1ccccc1)c1ccccc1 257, CCN1CCN(c2c(Cl)cccc2NC(=O)c2ccc(Br)o2)CC1 203, O=C(Nc1ccncc1)c1c(F)cccc1F 195, CCn1c(=O)cc(OCC(=O)NCCCN2CCN(c3cccc(Cl)c3)CC2)c2ccccc21 275, CCOC(=O)c1c(NC(=O)CSc2nnc(CN3CCOCC3)n2C)sc2c1CCCC2 212, COC(=O)c1ccc(C2C3=C(Nc4nnnn42)c2ccccc2OC3)cc1 (stereo not given) 256, CCC/C(O)=C1\C(=O)CC(C)(C)CC1=Nc1ccccc1OC 272, CCOC(=O)Nc1ccc2c(c1)N(C(=O)CN1CCN3CCCC3C1)c1ccccc1CC2 (stereo not given) 187, O=C(c1ccc(-n2cnnn2)cc1)N1CCN(C(c2ccccc2)c2ccccc2)CC1 242, CCOC(=O)N1CCN(S(=O)(=O)c2cc(Br)cc3c2N(C(=O)C2CC2)CC3)CC1 246, Cc1cc(C)n(-c2nc(SCC(=O)N3CCCC3)c3c4c(sc3n2)CCCC4)n1 193, CCCCN(CCCC)C(=O)CCS(=O)(=O)c1ccc2c(c1)n(C)c(=O)c(=O)n2C 272, C=C(C)Cn1c(N2CCCC2)nc2c1c(=O)[nH]c(=O)n2C 203, Cc1c(C)c2cc3c4c(oc3c(C)c2oc1=O)CCCC4 174, CCN1C(=O)/C(=C2\SC(N3CCCCC3)=NC2=O)c2ccccc21 235, CCCCOc1ccc(C(C)(O)CCN2CCOCC2)cc1 (stereo not given) 209, O=C(CCCN1C(=O)CSc2ncccc21)N1CCN(c2cccc(C(F)(F)F)c2)CC1 263, COc1ccccc1OCCOc1ccc(/C=N/n2cnnc2)cc1 239
